# Compound activity (PubChem)
# HCMV antiviral – qHTS Assay for inhibitors of the human cytomegalovirus (HCMV). HFF cells, HCMV-luciferase reporter, 72 h; hits give low values. activity change, negative = inhibition, % at 57.5 µM. hit rate 4.5% among 410,000. AID 1259415, 2018; in the data active = activity change below about -60%; inconclusive = no clear call, values can overlap the other calls; inactive = above about -39%
#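 HFF cells seeded 16 h at 37C, treated with compounds, infected with luciferase-reporter HCMV at MOI 1 PFU/cell; luciferase read at 72 h post infection, normalized to buffer-only and Salinomycin controls.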
# MARV entry inh – qHTS for inhibitors of binding or entry into cells for Marburg Virus; hit rate 1.8% among 300,000; Marburg virus pseudotyped entry inhibition, cell reporter; Potency, µM (titrated, usually from 37.8 µM), inactives show top-dose activity change, negative = inhibition, usual class: inhibitors; AID 540276, 2011; calls by dose curve; tested in HEK293 cells; note: potency is the fitted concentration of half-maximal effect
# Vaccinia Venus – qHTS for Stage-Specific Inhibitors of Vaccinia Orthopoxvirus: Venus Reporter Primary qHTS; Vaccinia virus Venus reporter expression, fluorescence; Potency, µM (doses to about 36.5 µM), for the others: top-dose activity change, negative = inhibition, hits mostly inhibitors; hit rate 0.46% among 330,000; AID 720580, 2013; calls by dose curve; tested in A549 cells; note: potency is the fitted concentration of half-maximal effect; nearly all actives have a fitted effect of over 30% in size
# Lassa entry inh – qHTS for Inhibitors of binding or entry into cells for Lassa Virus | hit rate 1.2% among 300,000 | AID 540256, 2011 | Potency, µM (titrated, usually from 37.9 µM), for the others: at the highest dose activity change, negative = inhibition, actives largely listed as inhibitors | Lassa virus pseudotype entry inhibition, cell reporter; calls by dose curve; tested in HEK293 cells; note: potency is the fitted concentration of half-maximal effect; nearly all actives have a fitted effect of over 50% in size
# HCV inh – qHTS Assay for Inhibitors of Hepatitis C Virus (HCV) | Huh7.5.1 HCVcc-Cre infection, luciferase reporter, 44 h | Potency, µM (highest dose often 41.8 µM), for the others: at the highest dose activity change, negative = inhibition, actives largely listed as inhibitors | hit rate 3.4% among 340,000; active = well fitted inhibition curve with a large enough effect; inconclusive = small, poorly fitted or top-dose-only effect, or another doubt; inactive = no such curve, though single readings can be large or run the other way; note: potency is the fitted concentration of half-maximal effect
#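 Luciferase read-out (15 sec integration) after a 15 min room-temperature substrate step quantifies HCVcc-Cre infection. Cells, 1,000 per well, had compound added 4 h post-plating, then virus at ~0.5 moi, and were cultured 44 h.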
# VACV mCherry inh – qHTS for Stage-Specific Inhibitors of Vaccinia Orthopoxvirus: mCherry Reporter Primary qHTS; Vaccinia virus mCherry reporter infection, fluorescence; Potency, µM (highest dose often 36.5 µM), for inactives: at the highest dose activity change, negative = inhibition, most hits filed as inhibitors; hit rate 0.63% among 310,000; AID 720579, 2013; calls by dose curve; tested in A549 cells; note: potency is the fitted concentration of half-maximal effect; nearly all actives have a fitted effect of over 35% in size
# The depositor's hits bear a star; i = inactive; ? = inconclusive; nt = no result shown; [ ] = another dose, or the depositor's remark. The list is not random: actives were taken first. Their share in the collection is about 7.8%. % is set by controls: 0 for no effect and ±100 for the full control effect.
SMILES,HCMV antiviral,MARV entry inh,Vaccinia Venus,Lassa entry inh,HCV inh,VACV mCherry inh
Cc1ccc(S(=O)(=O)N2CCN(C(=O)c3ccccc3OCc3c(C)noc3C)CC2)cc1,0.2,nt,nt,nt,0.562µM*,nt
CCCC(C(=O)NC1CCCC1)N(Cc1ccccc1Cl)C(=O)c1snc(C(N)=O)c1N (stereo not given),?,10µM*,-4.3%,1.7%[46.1 µM],-22.7%,-8.5%
Cc1ccc2nc(SCC(=O)Nc3cc(C(F)(F)F)ccc3N3CCOCC3)[nH]c2c1,-88.8*,?,?,?,?,nt
CN(C(=O)COC(=O)c1c2c(nc3ccccc13)/C(=C/c1cccc([N+](=O)[O-])c1)CCC2)C1CCS(=O)(=O)C1 (stereo not given),?,?,-23.9%,?,1.78µM*,-14.6%
Cc1ccc(NC(=S)NCCN(C2CCCCC2)C2CCCC2)cc1C,-38.0,9.2µM*,-19.7%,?,?,?
CCOc1cc(CNCCO)ccc1OCC(=O)NC(C)(C)C,-17.2,5.3%[46.1 µM],2.4%,16.9%,-4.2%,-11.8%
Cc1[nH]c2ccccc2c1SCc1nnc(SCc2ccc(Cl)cc2)n1C,-12.3,?,-24.4%,?,11.2µM*,?
O=C1Cc2cc(S(=O)(=O)N3CCN(c4ccccc4)CC3)ccc2N1,35.8,-7.2%[46.1 µM],-7.3%,-10.9%[46.1 µM],-27.2%,-4.4%
Cc1cc(Oc2ccc3c(-c4ccccn4)noc3n2)ccc1F,54.8,nt,nt,nt,nt,nt
COC(=O)C1=C(CN2CCCc3ccccc32)NC(=O)NC1c1ccc(F)cc1 (stereo not given),-80.8*,?,-14.9%,?,?,?
CCOc1ccc(NC(=O)CN(C)C(=O)c2cn(-c3ccc(C)cc3)nc2-c2cccc(OC)c2)cc1OCC,-0.2,11.2µM*,-17.3%,-28.8%,?,7.8%
CC(C)C[C@H](NC(=O)c1nc[nH]c1C(=O)N1CCN(C(=O)OC(C)(C)C)CC1)C(=O)OC(C)(C)C,-96.0*,nt,-8.7%,nt,?,?
Cc1ccc(C)c(NC(=O)Cn2c(=O)n(-c3ccccc3C)c(=O)c3c2c2cc(C)ccc2n3C)c1,5.5,nt,1.4%,23.5%[46.1 µM],nt,-3.2%
Cn1c(=O)c2c3c(sc2n2c(SCC(N)=O)nnc12)C[C@H](C(C)(C)C)CC3,nt,-0.7%,nt,nt,nt,nt
O=C1NCCc2cc3c(cc21)OCO3,5.4,5.4%,-11.8%,4.6%,7.0%,-10.6%
COc1ccc(C2C3C(=O)N(Cc4ccccc4)C(=O)C3ON2c2ccccc2)c(OC)c1OC (stereo not given),5.0,?,-27.8%,5.62µM*,?,nt
COc1ccc(NC(=O)CCCS(=O)(=O)c2nc(-c3ccc(OC)c(OC)c3)cc(C(F)(F)F)n2)cc1OC,-99.8*,?,-12.4%[7.34 µM],?,nt,-18.8%[7.34 µM]
CCCCOc1ccccc1C(=O)N(Cc1cccc(F)c1)C1CCS(=O)(=O)C1 (stereo not given),0.8,-6.8%[46.1 µM],-10.4%,-0.9%[46.1 µM],nt,-5.6%
CCOC(=O)c1c(NC(=O)COC(=O)Cc2n[nH]c(=O)c3ccccc23)sc(C(=O)N(C)C)c1C,27.4,2.3%,-10.4%,8.9%,?,i
COc1ccccc1-c1nc(C#N)c(N2CCCCCC2)o1,?,?,nt,-0.5%,?,nt
Cc1sc(NC(=O)c2ccco2)c(C(c2ccc(F)cc2)N2CCN(C)CC2)c1C (stereo not given),nt,6.31µM*,-18.2%,?,-16.8%,i
COc1cccc(NC(=O)N2CC(=O)N3[C@@H](CO)[C@@H](c4ccc(Br)cc4)[C@@H]3C2)c1,-9.8,nt,nt,nt,nt,nt
COCCn1c(-c2ccc(OC)cc2)cnc1SCC(=O)Nc1cc(C)on1,-86.2*,?,-29.6%,-10.6%,?,-9.0%
CCOc1ccccc1NC(=O)COc1coc(CN2CCCc3ccccc32)cc1=O,-5.3,?,-21.8%,-16.2%,12.6µM*,?
CCN(CCO)c1ccc(N=Nc2cc(C)[nH]n2)cc1,-79.6*,?,-26.8%,?,-3.8%,-2.4%
COC(=O)C1=C(C)N(C)C(=NCc2cc(OC)c(OC)c(OC)c2)NC1c1cccc(Cl)c1 (stereo not given),-6.5,nt,nt,nt,nt,nt
CCN(CC)CCN1C(=O)C(=O)/C(=C(\O)c2ccc(Cl)cc2)[C@@H]1c1ccncc1,nt,1.9%,nt,nt,nt,nt
COc1ccccc1CCNC(=O)C(=O)NCC(c1ccco1)S(=O)(=O)c1cccs1 (stereo not given),-4.9,nt,-11.9%,-0.2%[46.1 µM],nt,-5.8%
Cc1nn(C)c2c1c(-c1ccccc1)cc(=O)n2Cc1ccccc1C#N,2.2,nt,-15.8%,5.4%[46.1 µM],nt,-18.2%
